Laboratory results reported in PubChem BioAssay.
Calls of active or inactive are those of the source. Unless noted, no rule for the calls is given here.

Assays:
[1] = differential killing of epithelial or mesenchymal cells, primary screen, imaging, PC-3E GFP, TEM4-18 mCherry, co-culture (AID 1345086;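 active = compounds killing one labelled cell type while sparing the other, by normalised counts and ratio limits, not self-fluorescent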;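 as to all read-outs here: cells exposed to compound for 72 h before imaging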;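 as to red/green cell ratio (normalised): normalised mesenchymal count divided by normalised epithelial count so high means epithelial killing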); conditions: imaging cell counts, at 1 µM; for red/green cell ratio (normalised): actives lie on both sides
[2] = system: Neuropilin-2 / VEGF-C interaction (human); assay: inhibitors of NRP2–VEGF-C binding, biochemical, microplate binding format, z-score (AID 743281); conditions: microplate NRP2/VEGF-C binding assay; stronger effect = lower value
[3] = modulation of C. elegans fzo-1 (AID 1259413);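 also: fzo-1 mutant C. elegans worms in liquid wells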; conditions: C. elegans fzo-1 modulator screen, mean read-out; stronger effect = higher value
[4] = liver-stage malaria parasite growth inhibition, primary screen, cell-based, HepG2, luciferase luminescence, HepG2 viability (AID 624349; in the data active = parasite load remaining mostly below about 12%, no sharp cut-off; inactive = mostly above about 10%;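 also: 100% = mean of DMSO negative control wells on the same plate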); conditions: P. berghei liver stage in HepG2, luciferase luminescence, concentration not given here; parasite load remaining: stronger effect = lower value; viability: measured here: HepG2 viability without parasites
[5] = Cy5 fluorescence interference with SSB-bound oligo, artefact control for HCV NS3 helicase inhibitor project, biochemical, NIH Clinical Collection, E. coli SSB (AID 743268)
[6] = system: Hepatitis C virus NS3 helicase; assay: HCV NS3 helicase inhibitors, primary screen, biochemical, fluorescence polarization, NIH Clinical Collection (AID 743270); conditions: NS3 helicase binding to Cy5-dT15 DNA, stronger effect = higher value, concentration not given here
[7] = molecular target: Single-stranded DNA-binding protein (Escherichia coli (strain K12)) (UniProt P0AGE0); assay: E. coli SSB displacement from DNA, counter-screen for HCV NS3 helicase inhibitor project, biochemical, fluorescence polarization, NIH Clinical Collection (AID 743271; in the data active = inhibition above about 28%); conditions: stronger effect = higher value, concentration not given here
[8] = fluorescence interference in NS3h assay format, artefact control for HCV NS3 helicase inhibitor project, biochemical, NIH Clinical Collection (AID 743272); conditions: fluorescence interference counterscreen, stronger effect = lower value;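 also: HCV NS3 helicase with a Cy5 labelled single stranded DNA probe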
[9] = counts scaled to control wells, 1 = unselective
[10] = measured here: epithelial PC-3E GFP cell survival
[11] = measured here: mesenchymal TEM4-18 mCherry cell survival

## COc1cc([C@@H]2c3cc4c(cc3[C@H](OC(C)=O)C3COC(=O)[C@H]32)OCO4)cc(OC)c1OC (stereo not given in full)
[1]; [9]
  red/green cell ratio (normalised): 1.07 (inactive)
[1]; [10]
  normalised cell number: 0.19
[1]; [11]
  normalised cell number: 0.2

## CC12CCC(=O)C=C1CC[C@@H]1[C@@H]2CCC2(C)[C@@H](O)CC[C@@H]12 (stereo not given in full)
[2]
  outcome: inactive
[3]
  mean signal: 263 (inactive)

## CC12CC[C@H](O)CC1=CC[C@@H]1[C@@H]2CCC2(C)[C@H]1CC[C@]2(C)O (stereo not given in full)
[2]
  outcome: inactive
[3]
  mean signal: 278 (inactive)

## c1ccc(S[C@@H]2OC3COC(c4ccccc4)OC3[C@H]3NC32)cc1 (stereo not given in full)
[1]; [9]
  red/green cell ratio (normalised): 0.98 (inactive)
[1]; [10]
  normalised cell number: 1.08
[1]; [11]
  normalised cell number: 1.06

## CC(=O)OCC1=C(C(=O)O)N2C(=O)[C@@H](N)C2SC1 (stereo not given in full)
[1]
  red/green cell ratio (normalised): 1.18 (inactive)
[1]; [10]
  normalised cell number: 0.96
[1]; [11]
  normalised cell number: 1.14

## CC[C@H](c1cccc(O)c1)[C@@H](C)CN(C)C
[1]
  red/green cell ratio (normalised): 0.92 (inactive)
[1]; [10]
  normalised cell number: 1.05
[1]; [11]
  normalised cell number: 0.96

## CN1CC[C@]2(c3cccc(O)c3)Cc3nc4ccccc4cc3C[C@H]2C1
[4]
  parasite load remaining: 54.3% (inactive)
  viability: 65.5%
[5]
  fluorescence ratio: 0.96 (inactive)
[6]
  inhibition: -8.08% (inactive)
[7]
  inhibition: -1.97% (inactive)
[8]
  fluorescence ratio: 0.98 (inactive)
[2]
  z-score: -0.954 (inactive)
[3]
  mean signal: 226 (inactive)

## CC12C/C(=C/O)C(=O)C[C@@H]1CC[C@@H]1[C@@H]2CCC2(C)[C@H]1CC[C@]2(C)O (stereo not given in full)
[2]
  outcome: inactive
[3]
  mean signal: 230 (inactive)

## CC12CC[C@H]3[C@@H](CCC4=CC(=O)CC[C@@H]43)[C@@H]1CC[C@@H]2O (stereo not given in full)
[2]
  outcome: inactive
[3]
  mean signal: 225 (inactive)

## CN1CC[C@@]2(C)c3cc(O)ccc3N(C)[C@@H]12
[1]; [9]
  red/green cell ratio (normalised): 1.19 (inactive)
[1]; [10]
  normalised cell number: 0.88
[1]; [11]
  normalised cell number: 1.05

## Cc1ncc(C[n+]2csc(CCO)c2C)c(=O)[nH]1
[1]; [9]
  red/green cell ratio (normalised): 0.81 (inactive)
[1]; [10]
  normalised cell number: 1.27
[1]; [11]
  normalised cell number: 1.03

## CC[C@]1(O)CC[C@H]2[C@@H]3CCC4=CCCC[C@@H]4[C@H]3CCC21C (stereo not given in full)
[2]
  outcome: inactive
[3]
  mean signal: 230 (inactive)

## CC1NCCc2cc(O)c(O)cc21 (stereo not given)
[1]; [9]
  red/green cell ratio (normalised): 0.96 (inactive)
[1]; [10]
  normalised cell number: 1.11
[1]; [11]
  normalised cell number: 1.06

## CC[C@H]1CN2CCC1C[C@@H]2[C@H](O)c1ccnc2ccc(OC)cc12 (stereo not given in full)
[1]; [9]
  red/green cell ratio (normalised): 0.88 (inactive)
[1]; [10]
  normalised cell number: 1.22
[1]; [11]
  normalised cell number: 1.07

## C/C=C(\C)C(=O)O[C@H]1C[C@@H](OC(C)=O)[C@@]2(C(=O)OC)CO[C@@H]3C2[C@]12CO[C@](O)(C(=O)OC)[C@H]2[C@](C)(C12O[C@@]1(C)[C@H]1C[C@H]2OC2OC=C[C@@]21O)[C@@H]3O (stereo not given in full)
[1]; [9]
  red/green cell ratio (normalised): 1.21 (inactive)
[1]; [10]
  normalised cell number: 0.89
[1]; [11]
  normalised cell number: 1.08

## COc1cc2c(c3oc4cccc(O)c4c(=O)c13)[C@@H]1C=CO[C@@H]1O2
[1]
  red/green cell ratio (normalised): 0.95 (inactive)
[1]; [10]
  normalised cell number: 1.04
[1]; [11]
  normalised cell number: 0.98

## Oc1ccc2c3c1O[C@H]1c4[nH]c5ccccc5c4CC4(O)C(C2)N(CC2CC2)CC[C@]314 (stereo not given in full)
[2]
  outcome: inactive
[3]
  mean signal: 234 (inactive)

## COc1cc([C@@H]2c3cc4c(cc3[C@H](OC(C)=O)C3COC(=O)[C@@H]32)OCO4)cc(OC)c1OC (stereo not given in full)
[1]; [9]
  red/green cell ratio (normalised): 0.81 (inactive)
[1]; [10]
  normalised cell number: 0.2
[1]; [11]
  normalised cell number: 0.16

## CC12Cc3cn[nH]c3C[C@@H]1CC[C@@H]1[C@@H]2CCC2(C)[C@H]1CC[C@]2(C)O (stereo not given in full)
[2]
  outcome: inactive
[3]
  mean signal: 229 (inactive)

## C[CH2][Hg+].O=C([O-])c1ccccc1[S-].[Na+]
[1]; [9]
  red/green cell ratio (normalised): 0.36 (inactive)
[1]; [10]
  normalised cell number: 0.18
[1]; [11]
  normalised cell number: 0.06

## CC12CC[C@H]3[C@@H](CC=C4C[C@@H](O)CCC43C)[C@@H]1CCC2=O (stereo not given in full)
[2]
  outcome: inactive
[3]
  mean signal: 245 (inactive)

## O=C(O)COc1ccc(O)cc1
[1]; [9]
  red/green cell ratio (normalised): 1.05 (inactive)
[1]; [10]
  normalised cell number: 1.09
[1]; [11]
  normalised cell number: 1.15

## C[N+]12CC[C@@]34c5ccccc5N5C(=O)CC6OCC=C(C1)[C@@H](CC32)[C@@H]6C54 (stereo not given in full)
[1]; [9]
  red/green cell ratio (normalised): 1.07 (inactive)
[1]; [10]
  normalised cell number: 0.95
[1]; [11]
  normalised cell number: 1.01

## CC(C)(O)[C@@H]1[C@H]2OC(=O)[C@@H]1C1(O)C[C@H]3O[C@]34C(=O)O[C@H]2[C@]14C (stereo not given in full) (tested in a mixture with another compound)
[2]
  outcome: inactive
[3]
  mean signal: 237 (inactive)

## O=C1NCC[C@H]1O
[1]; [9]
  red/green cell ratio (normalised): 0.95 (inactive)
[1]; [10]
  normalised cell number: 1.13
[1]; [11]
  normalised cell number: 1.08

## C[C@@H]1C(=O)OC2[C@H](O)C34[C@@H]5OC(=O)[C@@]3(OC3OC(=O)[C@H](O)[C@@]34[C@H](C(C)(C)C)[C@H]5O)[C@]21O (stereo not given in full)
[1]; [9]
  red/green cell ratio (normalised): 1.08 (inactive)
[1]; [10]
  normalised cell number: 0.86
[1]; [11]
  normalised cell number: 0.93

## C=C1C[C@@H]2[C@H](CCC3(C)C(=O)CC[C@@H]23)C2(C)C=CC(=O)C=C12 (stereo not given in full)
[2]
  outcome: inactive
[3]
  mean signal: 265 (inactive)

## CN1C[C@H](C(=O)N[C@]2(C)O[C@@]3(O)C4CCCN4C(=O)[C@H](Cc4ccccc4)N3C2=O)C=C2c3cccc4[nH]cc(c34)C[C@H]21 (stereo not given in full)
[1]
  red/green cell ratio (normalised): 0.93 (inactive)
[1]; [10]
  normalised cell number: 1.08
[1]; [11]
  normalised cell number: 1

## CC12CCC(=O)C[C@@H]1CC[C@@H]1[C@@H]2CCC2(C)[C@H]1CC[C@]2(C)O (stereo not given in full)
[2]
  outcome: inactive
[3]
  mean signal: 277 (inactive)

## C=C(C)CN1CC[C@]23c4c5ccc(O)c4O[C@H]2c2[nH]c4ccccc4c2CC3(O)C1C5 (stereo not given in full)
[2]
  outcome: inactive
[3]
  mean signal: 243 (inactive)

## CCC(C)C(=O)O[C@@H]1C[C@@]2(C)[C@H](c3ccoc3)OC(=O)CC23OC2(C)O[C@]14C1(C)[C@@H](CC(=O)OC)C5(C)CC1(O)[C@](O)(C5OC(=O)C1(C)OC1C)[C@@H](OC(C)=O)[C@]34O2 (stereo not given in full)
[1]; [9]
  red/green cell ratio (normalised): 1.2 (inactive)
[1]; [10]
  normalised cell number: 0.97
[1]; [11]
  normalised cell number: 1.16

## C[C@]12[C@H](O)CC3C(CC[C@@H]4C[C@@H](O)CC[C@]34C)[C@@]1(O)CC[C@@H]2C1=CC(=O)OC1 (stereo not given in full)
[1]
  red/green cell ratio (normalised): 0.53 (inactive)
[1]; [10]
  normalised cell number: 0.38
[1]; [11]
  normalised cell number: 0.2

## C[C@@H]1CC[C@@]2(NC1)OC1CC3C4CC=C5C[C@@H](O)CC[C@]5(C)C4CC[C@]3(C)C1[C@@H]2C (stereo not given in full)
[1]; [9]
  red/green cell ratio (normalised): 1.02 (inactive)
[1]; [10]
  normalised cell number: 1.11
[1]; [11]
  normalised cell number: 1.13

## COc1cc(=O)oc(/C=C/C=C/C=C/C(C)=C/[C@@]2(C)O[C@@H](C)[C@@](C)(O)[C@@H]2O)c1C
[1]; [9]
  red/green cell ratio (normalised): 0.98 (inactive)
[1]; [10]
  normalised cell number: 0.87
[1]; [11]
  normalised cell number: 0.85
